Measurements: PubChem BioAssay AID624487 (NMMLSC, 2012)
Results with a measured potency or affinity are listed apart. The source made the active and inactive calls.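 How the source made its calls: active means fitted EC50, the dose giving half the maximal drop in porphyrin signal, under 100 µM; inactive means the rest.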

molecular target: ATP-binding cassette sub-family B member 6 (Homo sapiens) (UniProt Q9NP58); assay: ABCB6 transporter inhibitors, porphyrin accumulation, dose response, flow cytometry, K562-ABCB6 cells, cherry pick 02 (AID 624487); conditions: 1 h; series mostly up to 100 µM
Sequence (Q9NP58 whole entry, looked up): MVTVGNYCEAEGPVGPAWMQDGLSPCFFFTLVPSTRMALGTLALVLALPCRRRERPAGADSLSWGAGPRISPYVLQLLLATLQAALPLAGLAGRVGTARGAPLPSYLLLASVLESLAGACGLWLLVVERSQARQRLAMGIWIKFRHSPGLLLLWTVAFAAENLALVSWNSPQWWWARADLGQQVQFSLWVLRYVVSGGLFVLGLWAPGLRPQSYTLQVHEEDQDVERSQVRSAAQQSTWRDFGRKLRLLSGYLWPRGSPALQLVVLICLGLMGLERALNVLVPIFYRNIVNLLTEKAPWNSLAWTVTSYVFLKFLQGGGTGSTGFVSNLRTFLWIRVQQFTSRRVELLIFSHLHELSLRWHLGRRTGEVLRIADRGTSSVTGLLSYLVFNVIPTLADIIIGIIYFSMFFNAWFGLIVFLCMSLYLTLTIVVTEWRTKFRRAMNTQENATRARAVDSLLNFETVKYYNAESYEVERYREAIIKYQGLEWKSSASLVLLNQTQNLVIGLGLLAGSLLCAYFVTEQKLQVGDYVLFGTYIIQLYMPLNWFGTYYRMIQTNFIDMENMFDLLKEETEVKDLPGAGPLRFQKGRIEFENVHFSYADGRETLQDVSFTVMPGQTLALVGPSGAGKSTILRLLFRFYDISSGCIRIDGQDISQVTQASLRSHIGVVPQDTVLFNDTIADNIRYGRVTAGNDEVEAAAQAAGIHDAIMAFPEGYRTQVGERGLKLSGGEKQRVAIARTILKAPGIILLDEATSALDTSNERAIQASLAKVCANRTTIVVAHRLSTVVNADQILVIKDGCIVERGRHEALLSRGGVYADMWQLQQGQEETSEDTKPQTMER

outcome, inactive:
Cc1ccc(CS(=O)(=O)c2ncc(Cl)c(C(=O)Nc3ccc(OC(F)F)cc3)n2)cc1
Cc1nnc(NC(=O)c2nc(S(=O)(=O)Cc3ccccc3C)ncc2Cl)s1
CCCc1nnc(NC(=O)c2nc(S(=O)(=O)Cc3ccc(C)cc3)ncc2Cl)s1
CC(C)c1nnc(NC(=O)c2nc(S(=O)(=O)Cc3ccc(F)cc3)ncc2Cl)s1
COc1ccc(OC)c(NC(=O)c2nc(S(=O)(=O)Cc3ccccc3)ncc2Cl)c1
COc1ccc(NC(=O)c2nc(S(=O)(=O)Cc3cccc(C)c3)ncc2Cl)c(OC)c1
CCc1nnc(NC(=O)c2nc(S(=O)(=O)Cc3cccc(C)c3)ncc2Cl)s1
CCOc1ccccc1NC(=O)c1nc(S(=O)(=O)Cc2ccccc2)ncc1Cl
Cc1nnc(NC(=O)c2nc(S(=O)(=O)Cc3ccccc3)ncc2Cl)s1
Cc1cccc(CS(=O)(=O)c2ncc(Cl)c(C(=O)Nc3nnc(C(C)C)s3)n2)c1
CCOC(=O)c1ccc(NC(=O)c2nc(S(=O)(=O)Cc3ccccc3)ncc2Cl)cc1
Cc1ccc(CS(=O)(=O)c2ncc(Cl)c(C(=O)Nc3nnc(C)s3)n2)cc1
CCc1nnc(NC(=O)c2nc(S(=O)(=O)Cc3ccccc3)ncc2Cl)s1
